Data taken from PubChem BioAssay (NCI).
Compounds without any hit were thinned out: in the full panel of roughly 83,000, 20% have a hit.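 Growth was measured after 48 h exposure to one concentration of compound in 96-well plates. Values under 10 count as active.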 Active and inactive are the calls of the source.

Columns and labels:
Assay in all cases: NCI-60 one-dose screen, 48 h (100 = growth as untreated, 0 = no growth, -100 = all killed)
[1] = tested on: DU-145 prostate; details: 10 µM unless noted
[2] = tested on: K-562 leukemia; details: 10 µM unless noted
[3] = tested on: RXF 393 renal; details: 10 µM unless noted
[4] = tested on: SF-295 CNS; details: 10 µM unless noted
[5] = tested on: UACC-257 melanoma; details: 10 µM unless noted
[6] = tested on: HCT-15 colon; details: 10 µM
[7] = tested on: HT29 colon; details: 10 µM unless noted
[8] = tested on: SNB-75 CNS; details: 10 µM unless noted
[9] = tested on: SNB-19 CNS; details: 10 µM unless noted
[10] = tested on: PC-3 prostate; details: 10 µM unless noted
[11] = tested on: SK-MEL-5 melanoma; details: 10 µM unless noted
[12] = tested on: LOX IMVI melanoma; details: 10 µM unless noted
[13] = tested on: CAKI-1 renal; details: 10 µM unless noted
[14] = tested on: A498 renal; details: 10 µM unless noted
[15] = tested on: HL-60(TB) leukemia; details: 10 µM unless noted
[16] = tested on: MOLT-4 leukemia; details: 10 µM
[17] = tested on: T-47D breast; details: 10 µM unless noted
[18] = tested on: BT-549 breast; details: 10 µM
[19] = tested on: HCC-2998 colon; details: 10 µM unless noted
[20] = tested on: MALME-3M melanoma; details: 10 µM unless noted

Measured: growth

NC(Cc1ccc(O)cc1)C(=O)N/N=C/c1ccc(N(CCCl)CCCl)cc1 (centres undefined)
inactive: [1] 69.2% | [2] 41.3% | [3] 95.3% | [4] 48.5% | [5] 93.6% | [6] 85.8% | [7] 100% | [8] 70.2% | [9] 92.5% | [10] 56% | [11] 88.9% | [12] 44.4% | [13] 25.9% | [14] 82.3% | [16] 29.8% | [17] 79.2% | [18] 73.3% | [19] 87.2%
active: [15] 8.82%

CC(N)Cc1ccc(O)cc1 (centres undefined)
inactive: [1] 112% | [2] 94.8% | [20] 98.6% | [3] 112% | [4] 118% | [5] 94.6% | [6] 113% | [7] 98.4% | [8] 107% | [9] 114% | [10] 98.8% | [11] 103% | [12] 99.2% | [13] 103% | [14] 80.7% | [15] 90.2% | [16] 83.4% | [17] 98.3% | [18] 126% | [19] 111%

COc1ccc(C2=NN(c3ccccc3)C(c3sc(N(CCCl)CCCl)nc3Cl)C2)cc1 (centres undefined)
inactive: [1] 106% | [2] 64.1% | [20] 99.3% | [3] 110% | [4] 93.2% | [5] 89.7% | [6] 97.9% | [7] 72.6% | [8] 74.2% | [9] 93.5% | [10] 69.5% | [11] 83.7% | [12] 89.8% | [13] 69.4% | [14] 122% | [15] 99.8% | [16] 67.5% | [17] 69.5% | [18] 108% | [19] 107%

O=C1NC2(CCNCC2)Nc2ccccc21
inactive: [1] 108% | [20] 117% | [3] 111% | [4] 107% | [5] 85.7% | [6] 113% | [7] 98.2% | [8] 82.8% | [9] 96.2% | [10] 88.5% | [11] 114% | [12] 102% | [14] 95.5% | [15] 95.6% | [16] 84.7% | [17] 109% | [18] 108% | [19] 103%

O=C(/C=C/c1ccccc1)N[C@@H](CO)Cc1cnc[nH]1
inactive: [1] 114% | [2] 107% | [20] 110% | [3] 118% | [4] 98.9% | [6] 98.6% | [7] 105% | [8] 94.3% | [9] 103% | [10] 97.9% | [11] 103% | [12] 97.2% | [13] 100% | [14] 115% | [15] 98.8% | [16] 93.8% | [17] 104% | [18] 103% | [19] 112%

CC(=O)N1N=C(c2ccccc2)CC1c1sc(N(CCCl)CCCl)nc1Cl (centres undefined)
inactive: [1] 99.5% | [2] 80% | [20] 109% | [3] 97.5% | [4] 92.5% | [5] 92.2% | [6] 94.8% | [7] 93.9% | [8] 83.1% | [9] 86.1% | [10] 88.1% | [11] 99.1% | [12] 103% | [13] 80.2% | [14] 97.5% | [15] 98% | [16] 86.7% | [17] 82.3% | [18] 92.8% | [19] 96.4%

O=C(CCCN1CCC2(CC1)C(=O)NCN2c1ccc(F)cc1)c1ccc(F)cc1
inactive: [1] 122% | [2] 113% | [20] 94.7% | [3] 102% | [4] 180% | [5] 104% | [6] 105% | [7] 111% | [8] 92.4% | [9] 95.6% | [10] 101% | [11] 104% | [12] 106% | [13] 121% | [14] 106% | [15] 100% | [16] 103% | [17] 102% | [18] 97.3% | [19] 100%

CCC1CN1P(=O)(OCCOC)N1CC1CC (centres undefined)
inactive: [1] 110% | [2] 109% | [20] 110% | [3] 110% | [5] 96.7% | [6] 99.4% | [7] 104% | [8] 92.9% | [9] 104% | [10] 98.2% | [11] 109% | [12] 105% | [14] 119% | [15] 119% | [16] 108% | [17] 104% | [18] 106% | [19] 104%
